FLuc inh: inhibitors of firefly (Photinus pyralis) luciferase; purified P. pyralis luciferase, luminescence, biochemical; AID 1347043; P08659; 76,000 tested, 2.5% active; Potency, µM (top dose mostly 115 µM), usual class: inhibitors; also: nearly all actives have a fitted effect of over 65% in size
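Biochemical qHTS: compound (6-point titration) added to 10uM D-luciferin plus 10uM ATP in Tris acetate pH 7.5 buffer with Mg, Tween-20 and BSA, then purified enzyme at 10nM; light output imaged.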
3T3 cytotox: cytotoxic compounds in NIH 3T3 cells; 94,000 tested, 4.3% active; Potency, µM (top dose mostly 96.7 µM), for inactives: at the highest dose activity change, negative = cytotoxicity, usual class: inhibitors; NIH 3T3 viability, CellTiter-Glo ATP luminescence, 48-72 h; AID 1345082; also: nearly all actives have a fitted effect of over 55% in size
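Viability of NIH 3T3 cells after 48 or 72 hr compound treatment at 37 °C was assessed by CellTiter-Glo, with luminescence imaged following a 10 min room-temperature step.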
NPR1 antag: human Npr1 receptor antagonism | P16066 | HEK293 hNpr1 GloSensor cGMP, ANP-stimulated luminescence | Potency, µM (top dose mostly 46.3 µM), without a hit: at the highest dose activity change, negative = inhibition, hits mostly inhibitors | 76,000 tested, 1.6% active | AID 1347048; calls by dose curve; also: nearly all actives have a fitted effect of over 60% in size
Target sequence (P16066 whole entry, looked up): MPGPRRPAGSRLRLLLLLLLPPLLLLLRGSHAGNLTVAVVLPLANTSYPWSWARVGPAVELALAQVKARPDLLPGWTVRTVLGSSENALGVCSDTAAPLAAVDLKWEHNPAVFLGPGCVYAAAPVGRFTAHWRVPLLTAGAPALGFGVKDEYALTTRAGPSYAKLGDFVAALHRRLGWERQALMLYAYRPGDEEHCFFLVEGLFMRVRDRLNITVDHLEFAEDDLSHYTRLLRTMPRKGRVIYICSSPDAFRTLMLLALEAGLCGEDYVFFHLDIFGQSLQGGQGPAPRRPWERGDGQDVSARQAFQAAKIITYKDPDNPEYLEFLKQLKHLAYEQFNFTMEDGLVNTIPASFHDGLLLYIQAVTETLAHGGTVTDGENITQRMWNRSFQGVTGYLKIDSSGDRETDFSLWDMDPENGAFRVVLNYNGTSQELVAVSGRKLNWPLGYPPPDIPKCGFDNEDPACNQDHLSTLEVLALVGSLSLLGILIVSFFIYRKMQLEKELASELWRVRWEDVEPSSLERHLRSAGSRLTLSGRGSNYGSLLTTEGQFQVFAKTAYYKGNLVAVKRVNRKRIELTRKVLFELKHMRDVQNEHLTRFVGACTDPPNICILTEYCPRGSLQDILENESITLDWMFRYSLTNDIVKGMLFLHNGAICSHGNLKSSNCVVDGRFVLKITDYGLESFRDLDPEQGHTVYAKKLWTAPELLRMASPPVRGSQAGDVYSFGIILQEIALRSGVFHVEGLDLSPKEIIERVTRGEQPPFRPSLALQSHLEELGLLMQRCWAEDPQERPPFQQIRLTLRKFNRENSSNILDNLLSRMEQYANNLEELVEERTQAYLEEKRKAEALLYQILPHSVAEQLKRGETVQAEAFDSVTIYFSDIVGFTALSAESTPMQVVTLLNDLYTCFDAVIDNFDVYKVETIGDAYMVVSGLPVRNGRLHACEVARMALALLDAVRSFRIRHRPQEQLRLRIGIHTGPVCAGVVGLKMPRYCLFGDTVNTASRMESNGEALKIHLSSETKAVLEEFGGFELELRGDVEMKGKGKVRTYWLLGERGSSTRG
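Compound pre-incubated 30 min at room temperature on GloSensor-loaded HEK293 cells stably carrying hNpr1 and the pGS-40F cGMP biosensor. Stimulation uses hNppA at 0.1 nM final; luminescence is taken at baseline and 20 min post-agonist.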
HEK cytotox: kills HEK 293 cells | HEK 293 viability, ATP luminescence (CellTiter-Glo), 48-72 h | Potency, µM (highest dose often 115 µM), without a hit: at the highest dose activity change, negative = cytotoxicity, usual class: inhibitors | 94,000 tested, 6.6% active | AID 1345083; also: nearly all actives have a fitted effect of over 60% in size
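Pintool-delivered compounds were incubated with HEK 293 cells (250 cells/well) at 37 degree Celsius for 48 or 72 hr. ATP-dependent luminescence (CellTiter-Glo) then reported remaining viable cells.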
* marks the source's active call; other numbers are inactive results; i = inactive; ? = inconclusive; . = not tested or not shown; [ ] = another dose, or the depositor's remark. Shown are actives, neighbours in structure and some others; about 11% of the full set was active somewhere. Unless noted, calls follow the shape of the dose curve; as a rule, active = well fitted curve in the direction sought with a large enough effect; inconclusive = small, poorly fitted or top-dose-only effect, or another doubt; inactive = no such curve, though single readings can be large; an effect the other way counts as inactive or inconclusive. % is scaled to controls: 0 for no effect and ±100 for the full control effect; potency is read from the fitted curve at half-maximal effect.

SMILES	FLuc inh	3T3 cytotox	NPR1 antag	HEK cytotox
O=C(NC1CCN(Cc2cccc(-c3ccc(F)c(F)c3)c2)CC1)c1ccccc1F	.	?	.	79.4µM*
O=C(Nc1cccc(F)c1)N1Cc2[nH]cnc2C[C@H]1c1nc(-c2ccccc2)no1	i	?	-18.9%[70.6 µM]	70.8µM*
Cc1ccc(-c2noc(-c3nc(Cc4ccccc4)no3)n2)cc1	i	-21.2%	-5.3%	-22.8%
CN1CCCCCC(O)c2cc(C(=O)NCCCc3ccccc3)ccc21 (centres undefined)	i	?	-15.3%	?
Cc1cccc(=O)n1CCC(=O)N1CCCn2nc(CO)cc2C1	i	-5.7%	0.0%	i
O=c1c2c(n(Cc3cccnc3)n1CCc1ccccc1)CN(CC1CC1)CC2	i	39.8µM*	2.9%[70.6 µM]	i
COCCN[C@@H]1C[C@@H]2c3[nH]c4ccccc4c3C[C@@H](C(=O)OC)N2[C@H](c2ccc(F)c(F)c2)C1	i	25.1µM*	?	22.4µM*
COc1ccc(N2CC3CCC(C2)N3C(C)=O)cc1	.	-15.1%[138 µM]	.	-8.6%[172 µM]
O=C(Cc1ccc(F)cc1)N1CCC2(CC1)Cc1ccccc1NC2=O	i	-6.8%	?	0.0%
CC1=C[C@@H](CNC(=O)c2ccccc2)[C@H](C(C)C)C[C@H]1Cc1nc2ccc(C)cc2[nH]1	i	?	-27.5%[70.6 µM]	50.1µM*
Cc1cc(F)ccc1OCC(=O)c1ccc2c(c1)N(C(C)C(=O)NCc1ccc(F)cc1)C(=O)CO2 (centres undefined)	i	?	-9.2%	44.7µM*
COCCCn1c(=O)c(C(=O)N2CCN(C(=O)c3ccccc3OC)CC2)nc2cccnc21	.	i	.	-7.1%
CC(=O)N(C)CCc1noc(C2CN(C(=O)COc3ccccc3)C2)n1	i	2.7%	-0.2%	2.6%
Cc1nc(CC2CCN(C(=O)Nc3ccc4c(c3)OCCO4)CC2)n[nH]1	44.7µM*	i	-29.3%	-6.7%
COc1cccc(Nc2ncc3c(n2)C(C)(C(=O)NC2CCN(C)CC2)CC3)c1 (centres undefined)	i	?	-0.8%[70.6 µM]	89.1µM*
Cc1ccsc1CN1CCCCC12Cc1ccccc1CNC2=O (centres undefined)	.	?	.	31.6µM*
COc1cc2c(cc1OC)C(CNC(=O)c1cccs1)N(C(=O)Nc1ccccc1)CC2 (centres undefined)	i	-16.6%	2.6%	?
CN(C)S(=O)(=O)N1CCC(F)(c2nc(-c3ccccc3)no2)CC1	?	-18.1%	?	?
CC(C)(C)CC(=O)N1CCN2C(=O)c3cc(-c4ccc(Cl)cc4)ccc3NC(=O)[C@H]2C1	i	?	-13.7%	39.8µM*
CCC1=C(C(=O)OC)C(c2ccccc2F)N2C(CC(=O)N3CCC(C)CC3)=CSC2=N1 (centres undefined)	i	?	-28.9%	?
COc1ccc(OCc2nc3c(n2Cc2ccccc2)C(=O)N(Cc2ccccc2C#N)CCN3)cc1OC	i	?	2.8%	?
COCCNC(=O)N1CCCC(c2noc(COc3ccccc3)n2)C1 (centres undefined)	i	-17.0%	-12.7%	-13.1%
CC[C@H]1CN(C(=O)N2CCOCC2)CC[C@H]1CC(=O)N1CCOCC1	i	-7.3%[174 µM]	-0.5%[70.6 µM]	3.5%[172 µM]
COCCN1CCN(C[C@@H]2C=C(C)[C@H](Cc3nnc(-c4ccc(N(C)C)cc4)o3)C[C@H]2C(C)C)CC1	i	?	1.8%	31.6µM*
O=C1Nc2ccccc2CN(Cc2ccc(F)cc2)C12CCNCC2	.	?	.	39.8µM*
SMILES	FLuc inh	3T3 cytotox	NPR1 antag	HEK cytotox
COc1ccc(Nc2ccnc(N3CCN(C(=O)c4ccc(C(F)(F)F)cc4)CC3)n2)cc1	.	?	.	35.5µM*
COc1ccc(-c2nc(C(C)C)nc3c2CCN(C(C)=O)CC3)cc1	i	-26.6%[138 µM]	3.4%[70.6 µM]	-8.7%[172 µM]
CC1(C)[C@H]2CC[C@@H](CNC(=O)c3cccc(Br)c3)[C@@H]1C2	i	?	-2.4%[70.6 µM]	100µM*
CC(C)(Oc1nn(Cc2cccc(Cl)c2)c2ccccc12)C(=O)NCc1ccncc1	i	31.6µM*	?	?
CN(Cc1cnccn1)c1ccc(-c2nc(CCCc3ccccc3)no2)cn1	?	-29.1%	-19.8%	-22.5%
O=C(NC1CC1)c1nc2cccnc2n(C2CCCC2)c1=O	.	-23.4%[138 µM]	.	1.0%[172 µM]

Assay outcomes: PubChem, National Center for Advancing Translational Sciences (NCATS)
